Screening data from PubChem BioAssay.
Shown is part of a subset that was picked to be rich in hits.
Dicer processing = blocks human Dicer maturation of pre-miR-21; Q9UPY3; cat-ELCCA pre-miR-21 Dicer processing, chemiluminescence; active compounds read high; z-score at 25 µM; actives 6% (n = 47,000); in the data active = z-score above about 3, passing the limit was not always enough;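 also: higher signal means more uncleaved substrate so more Dicer inhibition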
Target sequence (Q9UPY3 whole entry, looked up): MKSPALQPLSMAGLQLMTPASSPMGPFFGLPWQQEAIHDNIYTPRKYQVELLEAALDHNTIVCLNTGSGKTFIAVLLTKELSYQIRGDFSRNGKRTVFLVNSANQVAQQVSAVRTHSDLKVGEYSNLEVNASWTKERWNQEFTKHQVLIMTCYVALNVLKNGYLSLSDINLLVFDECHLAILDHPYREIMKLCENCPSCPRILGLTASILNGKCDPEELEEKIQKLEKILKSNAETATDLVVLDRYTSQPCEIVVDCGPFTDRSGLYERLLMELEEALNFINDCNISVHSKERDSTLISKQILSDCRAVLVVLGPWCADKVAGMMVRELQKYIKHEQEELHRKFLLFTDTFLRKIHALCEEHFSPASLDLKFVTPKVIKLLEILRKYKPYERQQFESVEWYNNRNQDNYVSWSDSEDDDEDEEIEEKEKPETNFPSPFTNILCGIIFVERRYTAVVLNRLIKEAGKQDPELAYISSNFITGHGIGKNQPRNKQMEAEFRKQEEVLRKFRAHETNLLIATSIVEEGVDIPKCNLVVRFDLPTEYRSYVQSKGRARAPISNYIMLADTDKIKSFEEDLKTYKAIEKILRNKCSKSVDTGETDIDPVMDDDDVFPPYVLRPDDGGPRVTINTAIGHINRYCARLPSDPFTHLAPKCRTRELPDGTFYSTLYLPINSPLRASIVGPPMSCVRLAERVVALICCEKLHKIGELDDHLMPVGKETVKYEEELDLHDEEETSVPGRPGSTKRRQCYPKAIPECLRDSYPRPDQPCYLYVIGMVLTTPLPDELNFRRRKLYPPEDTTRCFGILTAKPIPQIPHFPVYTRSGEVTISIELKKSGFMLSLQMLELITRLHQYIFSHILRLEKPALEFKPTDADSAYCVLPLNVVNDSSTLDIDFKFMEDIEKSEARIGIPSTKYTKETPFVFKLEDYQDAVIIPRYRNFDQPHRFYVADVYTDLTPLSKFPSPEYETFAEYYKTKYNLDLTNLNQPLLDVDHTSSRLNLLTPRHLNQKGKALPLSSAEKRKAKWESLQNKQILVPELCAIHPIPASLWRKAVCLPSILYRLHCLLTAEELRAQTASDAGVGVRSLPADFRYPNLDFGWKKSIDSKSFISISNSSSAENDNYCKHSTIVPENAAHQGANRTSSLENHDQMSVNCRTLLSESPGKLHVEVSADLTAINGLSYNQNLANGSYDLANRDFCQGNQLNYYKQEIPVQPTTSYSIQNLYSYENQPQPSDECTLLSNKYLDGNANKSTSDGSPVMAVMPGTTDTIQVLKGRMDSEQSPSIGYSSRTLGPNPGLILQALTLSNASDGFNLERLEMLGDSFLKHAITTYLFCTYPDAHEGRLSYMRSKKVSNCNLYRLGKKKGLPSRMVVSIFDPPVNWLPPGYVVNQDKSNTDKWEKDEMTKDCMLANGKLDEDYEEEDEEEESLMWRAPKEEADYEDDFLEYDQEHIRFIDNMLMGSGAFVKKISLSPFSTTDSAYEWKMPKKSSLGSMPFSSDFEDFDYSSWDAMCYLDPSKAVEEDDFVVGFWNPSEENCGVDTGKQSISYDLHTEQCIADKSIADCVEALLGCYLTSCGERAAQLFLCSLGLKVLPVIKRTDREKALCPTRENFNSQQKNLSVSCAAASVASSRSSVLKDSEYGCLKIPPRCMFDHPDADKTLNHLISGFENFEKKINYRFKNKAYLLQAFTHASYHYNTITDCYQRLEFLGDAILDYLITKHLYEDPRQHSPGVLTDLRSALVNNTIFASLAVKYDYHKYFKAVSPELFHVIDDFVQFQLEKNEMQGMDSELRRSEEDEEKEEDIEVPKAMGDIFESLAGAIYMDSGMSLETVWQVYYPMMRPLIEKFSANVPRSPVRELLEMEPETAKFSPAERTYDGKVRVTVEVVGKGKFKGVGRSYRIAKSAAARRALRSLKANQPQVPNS
Numbers stand for hits; n = inactive.

SMILES	Dicer processing
CNC(=O)c1cccc2cccc(S(=O)c3ccccc3CO)c12 (configuration not stated)	n
Cc1cc2n(n1)C(c1ccc(C(=O)O)cc1)Nc1c(C)cccc1-2 (configuration not stated)	n
CC(=O)Nc1cc(C)c(O)c(-c2nc3cc(C(C)C)ccc3o2)c1	n
CCN(CC)CC(=O)Nc1c(C#N)cnn1-c1ccccc1	4.7
O=C(O)c1ccc2nsnc2c1	n
NC(=O)c1cc(Cl)c(C(=O)O)[nH]c1=O	n
O=C(NCC1CC1)c1ccccc1NS(=O)(=O)c1cc(Cl)c(Oc2ccc([N+](=O)[O-])cc2Cl)c(Cl)c1	3.33
O=C(Cn1cnc([N+](=O)[O-])n1)Nc1ccc(Cl)cc1	4.3
CSc1nc2ccccc2n1CCOc1ccc(Cl)cc1	n
O=C1C(=O)N(CCCn2ccnc2)C(c2cccc(F)c2)/C1=C(\O)c1ccc(Br)cc1 (configuration not stated)	n
Cc1cc(C)c2oc(-c3ccc(C)c(N)c3)nc2c1	3.19
NC(=O)CN1C(=O)/C(=C\c2ccc(F)cc2)N=C1c1ccccc1	n
Cn1c(=O)c2c(-c3ccccc3)n(CCCO)cc2n(C)c1=O	5.8
S=C(NN=C1CCCC1)NC1CC2CCC1C2 (configuration not stated)	n
Nc1ncnc2c1nc(N/N=C/c1ccc(OCc3ccccc3)cc1)n2[C@H]1O[C@@H](CO)[C@H](O)[C@@H]1O	n
C=CCn1c(SCC(=O)OCC)nc2c(c1=O)C1(CCCC1)Cc1ccccc1-2	n
S=c1[nH]nc(-c2ccc(Br)cc2)o1	n
Cn1c(=O)c2c(ncn2CC(=O)Nc2nnc(CC(C)(C)C)s2)n(C)c1=O	n
CSc1sc(C(=O)NNC(=O)c2ccc(Cl)cc2)c2c1C(O)CCC2 (configuration not stated)	n
O=C(Nc1ccccc1)Oc1cccc(F)c1OC(=O)Nc1ccccc1	3.4
O=C(NC(=S)NCCc1ccccn1)c1ccccc1	3.1
Cc1ccc(S(=O)(=O)Nc2ccc(N(C)C)cc2)cc1	3.8
ONC=Nc1ccccc1Sc1nc2cc(Cl)ccc2s1	3.1
CCOCCOC(=O)C1=C(C)NC2=C(C(=O)CCC2)C1c1ccc(OC)c(OC)c1 (configuration not stated)	n
CCOC(=O)c1c(C)oc2ccc(OC(=O)c3ccc(C)cc3)cc12	n
SMILES	Dicer processing
C/C(=N\OC(=O)c1cc2ccccc2s1)c1cc[nH]c1	n
C=CCOC(=O)C1=C(C)NC2=C(C(=O)CC(C)(C)C2)C1c1ccccc1Cl (configuration not stated)	n
C#CCN1C(=O)C(O)(CC(=O)c2ccc(C)cc2C)c2ccccc21 (configuration not stated)	n
NC(CCCP(=O)(O)O)C(=O)O (configuration not stated)	3.2
Cc1cc(C)c2oc(-c3cc(N)ccc3Cl)nc2c1	n
Cc1ccc(C)c(NC(=O)/C=C/C(=O)O)c1	n
Cc1cc(C)cc(NC(=O)C2Sc3nnc(C)n3NC2c2ccc(Cl)cc2)c1 (configuration not stated)	n
CN(C)c1ccc(C2=Nc3cccc4cccc(c34)N2)cc1	n
CCOC(=O)C1=C(C)NC(C)=C(C(=O)OCC)C1c1ccc(F)cc1	n
Fc1ccc(-c2nc3c4c5c(sc4ncn3n2)CCCC5)cc1	4
CCc1ccc(S(=O)(=O)N2CCN(Cc3ccc4c(c3)OCO4)CC2)cc1	n
S=C(Nc1ccc(Cl)cc1)N1CCN=C1Nc1ccc(Cl)cc1	n
COc1cccc(C2Nc3c(C)cccc3-c3cc(C)nn32)c1OC (configuration not stated)	n
CC(=O)NNc1ncnc2cc(-c3ccc(C(C)(C)C)cc3)sc12	n
CCSc1nc2c(c(=O)n(C)c(=O)n2C)n1Cc1ccccc1C	n
COC(=O)c1ccc(-c2ncc(-c3ccc(N(C)C)cc3)o2)cc1	n
CSc1nc2c(c(=O)[nH]1)C(c1ccc(Br)cc1)C1=C(CCCC1=O)N2 (configuration not stated)	n
C=CCOc1cccc(C(Nc2ccccn2)c2ccc3cccnc3c2O)c1 (configuration not stated)	n
O=C(Nc1nnc(CCS(=O)(=O)c2ccc3ccccc3c2)s1)C1CCCCC1	n
O=C(Nc1ccc2c(c1)OCO2)Oc1ccccc1	n
Cn1c(=O)c2c(ncn2CC(=O)Nc2ccc(F)c(F)c2)n(C)c1=O	n
CC(CO)(CO)NC(=S)Nc1ccc(F)c(Cl)c1	n
COc1cccc(/C=N/n2nnc3c(sc4nc(C)cc(C)c43)c2=O)c1	n
O=C1c2ccccc2-c2c1c1ccccc1c(=O)n2CC1CC1	n
COc1ccc(-c2nnc(NCc3ccccc3)c3ccccc23)cc1	n
SMILES	Dicer processing
CCc1ccc(C(Nc2ccccn2)c2ccc3cccnc3c2O)cc1 (configuration not stated)	n
CN(C)/C=C/C(=O)c1ccc(Cl)cc1	n
CC1CC(=O)C2=C(C1)Nc1ncnn1C2c1ccccc1 (configuration not stated)	4.6
CSc1sc(C(=O)O)c(I)c1S(=O)(=O)C(C)C	n
CC1CCCC(C)N1C(=S)NCCCN1CCOCC1 (configuration not stated)	n
CCCCNC(=O)c1cc(OCc2ccccc2Cl)cc(OCc2ccccc2Cl)c1	n
Cc1ncc([N+](=O)[O-])n1CCOC(=O)c1ccco1	n
CCCSc1ccc2c3c(cccc13)C(=O)N(c1ccccc1)C2=O	n
CC(=O)Nc1cc2cc(NS(=O)(=O)c3ccc(Cl)cc3)ccc2oc1=O	n
CCOC(=O)C1=C(C)NC2=C(C(=O)CC(C)(C)C2)C1c1cc(Br)c(CC)s1 (configuration not stated)	n
CCn1c(CN2c3ccccc3Sc3ccccc32)nnc1SCc1ccc([N+](=O)[O-])cc1	n
CC1=C(C(=O)Nc2ccc(F)cc2F)C(c2ccc3c(c2)OCO3)C2=C(CC(C)(C)CC2=O)N1 (configuration not stated)	3.1
Fc1ccc(Nc2nnc(-c3ccccc3Cl)s2)cc1	n
O=C1CC(c2ccccc2)CC2=C1C(c1ccncc1)Nc1ccccc1N2 (configuration not stated)	n
O=C(c1ccncc1)N(c1ccc2oc(=O)sc2c1)S(=O)(=O)c1cccs1	5.5
Cc1cc(C)n(CC(O)Cn2c(C)c(C)c3ccccc32)n1 (configuration not stated)	n
Cc1cn2c3ccccc3n(CCN3CCCC3)c2n1	n
CCOC(=O)c1c(NCc2ccccc2)sc(C(=O)c2ccc(Br)cc2)c1N	n
NN1CC(=O)N(c2ccccc2F)CC1=O	n
CCOC(=O)c1sc(NC(=O)c2nc3ncccn3n2)c(C(=O)OCC)c1C	n
CCOc1cc(C2C(C(=O)OC)=C(C)NC3=C2C(=O)CCC3)ccc1O (configuration not stated)	n
Cc1cccc(NC(=O)Nc2ccc(-c3ccccc3)s2)n1	n
COc1cc(C2c3c(oc4ccccc4c3=O)C(=O)N2c2nnc(C)s2)ccc1OCCC(C)C (configuration not stated)	n
CCSc1nc2c(c(=O)n1C)C1(CCCC1)Cc1ccccc1-2	6.2
CCc1sc(C(C)(C)C)cc1NC(=O)c1ccccc1	n
O=C1OC(Nc2ccc([N+](=O)[O-])cn2)c2ccccc21 (configuration not stated)	n
CC12CN3CC(C)(CN(C1)C3c1ccc(O)cc1O)C2=O (configuration not stated)	n
Cc1ccc(N2C(=O)C3C4C=CC(CC4)C3C2=O)c(Br)c1 (configuration not stated)	n
Cc1cccc2ccc(C3C(=O)c4cccc5cccc(c45)C3=O)nc12	n
